From PubChem BioAssay
Active and inactive are the calls of the source.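 Rule for the calls, unless noted: active = mean z-score across replicates of 1.96 or higher in either the MELAS or the Rieske mutant cell line; inactive = the rest.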 *1 amine or outer side, *2 acyl side, *3 side chain or, on linkers, in order; H or OH if unused. Where a SMILES comes first, the peptide text is derived from it. Bridges are numbered along the chain shown (N, C = ends). Roman numbers before positions name the chains, in order. [ ]: non-standard residue; d: D form. The star is where a group is joined. Hexamethylenediamine = C(CCCN[*:2])CCN[*:1]; Dip = N[CH](C(=O)O)C(c1ccccc1)c1ccccc1; Chg = N[CH](C(=O)O)C1CCCCC1; Cbz = O=C(OCc1ccccc1)*; NMeA = CN[CH](C)C(=O)O; CH2F = FC*

How the values were obtained:
[1] = sensitizers of A549 cells to miR-34 induction, primary screen, imaging, A549 dox-inducible miR-34, nuclei and caspase counts (AID 1347080;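 active = compounds whose cell count with miR-34 switched on is under 0.7 times the count with it off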); conditions: A549 miR-34 inducible, Hoechst nuclei count, 48 h
[2] = survival rescue of mitochondrial mutant cells in low glucose, primary screen, MELAS cybrids, Rieske KO mouse fibroblasts, CellTiter-Glo (AID 1508586);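 note: z relative to plate mean and SD of compound and empty wells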
[3] = stronger effect = lower value, cell number ratio, induced over uninduced
[4] = measured here: relative caspase fold change +Dox/-Dox
[5] = measured here: total cells with miR-34 induction, stronger effect = lower value
[6] = measured here: total cells without miR-34 induction
[7] = MELAS cybrid survival, CellTiter-Glo 48 h, stronger effect = higher value
[8] = Rieske KO mouse fibroblast survival, CellTiter-Glo 72 h
Note: test concentration not given here.

Row | SMILES | fold change [1, 3] | fold change [1, 4] | cell count [1, 5] | cell count [1, 6] | z-score [2, 7] | z-score [2, 8]
1 | COc1ccc(S(=O)(=O)N(C(C)=O)c2ccccc2C=Cc2cc[n+]([O-])cc2)cc1 | 1.18 (inactive) | 0.723 | 1240 | 1050 | 0.938 (inactive) | -0.247
2 | CC1(C)S[C@@H]2C(NC(=O)C(N)c3ccccc3)C(=O)N2C1C(=O)O (some centres not stated) | 0.917 (inactive) | 0.571 | 8070 | 8800 | -0.241 (inactive) | -0.225
3 | Nc1nc(=O)n(C2CSC(CO)O2)cc1F (configuration not stated) | 0.88 (inactive) | 0.906 | 7840 | 8920 | -0.288 (inactive) | 0.564
4 | COC(=O)CC(NC(=O)C(C)NC(=O)C(NC(=O)OCc1ccccc1)C(C)C)C(=O)CF (stereo not drawn) (Cbz-Val-Ala-Asp(OMe)-CH2F; configuration not given here) | 0.936 (inactive) | 0.758 | 8620 | 9210 | -0.172 (inactive) | -0.115
5 | CC(OC1OCCN(Cc2n[nH]c(=O)[nH]2)C1c1ccc(F)cc1)c1cc(C(F)(F)F)cc(C(F)(F)F)c1 (configuration not stated) | 0.911 (inactive) | 3.19 | 7240 | 7950 | 1.33 (inactive) | -2.44
6 | S=C=Nc1cccc(NC(=S)NCCCCNC(=S)Nc2cccc(N=C=S)c2)c1 | 0.972 (inactive) | 0.614 | 7440 | 7650 | -0.615 (inactive) | 0.0526
7 | OCC1OC(Oc2ccc(O)cc2)C(O)C(O)C1O (configuration not stated) | 0.859 (inactive) | 1.01 | 7730 | 9000 | -0.228 (inactive) | 0.468
8 | CC(C)(C)NS(=O)(=O)c1cncc(-c2cc(F)c3nc(N)nn3c2)c1 | 0.874 (inactive) | 1.55 | 8160 | 9340 | -0.353 (inactive) | -0.161
9 | CS(=O)(=O)c1ccc(C(O)C(CF)NC(=O)C(Cl)Cl)cc1 (configuration not stated) | 0.937 (inactive) | 0.642 | 8270 | 8820 | 0.0143 (inactive) | -0.0314
10 | NCc1c[nH]c(=S)n1C1CCc2c(F)cc(F)cc2C1 (configuration not stated) | 0.817 (inactive) | 2.13 | 7940 | 9720 | -0.197 (inactive) | -0.149
11 | CNCc1ccc(C)c(NC(=O)c2ccc(Nc3nc(-c4ccccc4)c4ccccc4n3)cc2)c1 | 0.989 (inactive) | 0.59 | 6570 | 6650 | -0.615 (inactive) | -0.107
12 | C=C1C(=O)OC2C=C(C)CCC=C(C)CCC12 (configuration not stated) | 0.92 (inactive) | 0.847 | 7130 | 7760 | -0.398 (inactive) | -0.0875
13 | C1=CCOCc2cc(ccc2OCCN2CCCC2)Nc2nccc(n2)-c2cccc(c2)COC1 | 0.848 (inactive) | 0.685 | 776 | 915 | 3.58 (active) | -5.03
14 | CNC1CN(c2ccc3c(=O)c(C(=O)O)cn(-c4nccs4)c3n2)CC1OC (configuration not stated) | 1.31 (inactive) | 0.345 | 1410 | 1080 | 2.91 (active) | -1.95
15 | CC#CCn1c(N2CCCC(N)C2)nc2c1c(=O)n(Cc1nc(C)c3ccccc3n1)c(=O)n2C (configuration not stated) | 0.91 (inactive) | 0.676 | 9950 | 10900 | -0.379 (inactive) | 0.539
16 | CC1CC=CC=CC=CC=CC(O[C@@H]2OC(C)C(O)C(N)C2O)C[C@@H]2O[C@](O)(CC(O)C[C@H]3OC3C=CC(=O)O1)CC(O)C2C(=O)O (some centres not stated) | 0.876 (inactive) | 1.14 | 7260 | 8280 | -0.47 (inactive) | -0.427

Row | SMILES | fold change [1, 3] | fold change [1, 4] | cell count [1, 5] | cell count [1, 6] | z-score [2, 7] | z-score [2, 8]
17 | O=C(NN=Cc1ccc([N+](=O)[O-])o1)c1ccc(O)cc1 | 1.02 (inactive) | 0.454 | 8470 | 8320 | -0.586 (inactive) | -0.436
18 | Cc1c(C(=O)Nc2ccc(N3CC(C)OC(C)C3)nc2)cccc1-c1ccc(OC(F)(F)F)cc1 (configuration not stated) | 0.962 (inactive) | 0.609 | 6270 | 6520 | -0.33 (inactive) | 0.503
19 | O=C(Nc1ncc(SCCN2CCCC2)s1)[C@]1(c2ccc(S(=O)(=O)C3CC3)cc2)CC1C1CCCCC1 (some centres not stated) | 0.954 (inactive) | 1.22 | 5020 | 5260 | -0.306 (inactive) | -0.0398
20 | CC1(C)SC2C(NC(=O)C(C(=O)O)c3ccsc3)C(=O)N2C1C(=O)O (configuration not stated) | 0.763 (inactive) | 0.814 | 7330 | 9600 | -0.203 (inactive) | -0.146
21 | O=C(CCCS)NC1CCN(C(=O)COc2ccc(Cl)cc2Cl)CC1 | 0.885 (inactive) | 0.313 | 7910 | 8940 | -0.37 (inactive) | 1.05
22 | CC1(C)SC2C(NC(=O)C(NC(=O)N3CCNC3=O)c3ccccc3)C(=O)N2C1C(=O)O (configuration not stated) | 0.905 (inactive) | 1.06 | 8030 | 8880 | -0.162 (inactive) | -0.16
23 | N=c1ccn2c(n1)OC1C(O)C(CO)OC12 (configuration not stated) | 1.07 (inactive) | 0.814 | 2350 | 2200 | 0.074 (inactive) | 0.000793
24 | COc1ccc(CNc2nc(N3CCCC3CO)ncc2C(=O)NCc2ncccn2)cc1Cl (configuration not stated) | 0.988 (inactive) | 1.09 | 8210 | 8300 | -0.603 (inactive) | -0.114
25 | O=C1c2c(O)cccc2[C@H]([C@@H]2OC(CO)C(O)C(O)C2O)c2cc(CO)cc(O)c21 (some centres not stated) | 0.88 (inactive) | 0.843 | 8560 | 9720 | -0.344 (inactive) | -0.143
26 | O=C(C=Cc1ccc2ccccc2n1)c1ccncc1 | 0.681 (active) | 0.506 | 2580 | 3790 | 0.232 (inactive) | 1.5
27 | Cc1ccc(CNc2ncnc3ccc(-c4ccc(CO)o4)cc23)o1 | 0.916 (inactive) | 0.52 | 7510 | 8210 | -0.414 (inactive) | 0.153
28 | CNC(C)C(=O)NC(C(=O)N1CCCC1C(=O)NC(C(=O)NCCCCCCNC(=O)C(NC(=O)C1CCCN1C(=O)C(NC(=O)C(C)NC)C1CCCCC1)C(c1ccccc1)c1ccccc1)C(c1ccccc1)c1ccccc1)C1CCCCC1 (configuration not stated) (I: H-[NMeA][Chg]P[Dip] / II: H-[NMeA][Chg]P[Dip]; linker I:C-II:C via Hexamethylenediamine; configuration not given here) | 0.971 (inactive) | 0.501 | 8750 | 9000 | -0.461 (inactive) | -0.132
29 | CC1COCCN1c1cc(C2(S(C)(=O)=O)CC2)nc(-c2cccc3[nH]ccc23)n1 (configuration not stated) | 0.703 (inactive) | 2.27 | 1950 | 2770 | 2.53 (active) | -0.319
30 | O=C1NC(=O)C(=Cc2ccc3nccc(-c4ccncc4)c3c2)S1 | 0.936 (inactive) | 0.601 | 1700 | 1820 | 0.995 (inactive) | -1.12
31 | O=C(c1ccc(C=Cc2n[nH]c3ccccc23)cc1)N1CCNCC1 | 0.879 (inactive) | 0.981 | 2420 | 2750 | 0.658 (inactive) | -1.76
32 | CCn1c(N)c(C(=O)NC)c(=O)c2ccc(C#C[C@@](C)(O)COC)nc21 | 0.913 (inactive) | 0.578 | 6630 | 7260 | -0.356 (inactive) | -0.157
